This note sets out measurements from PubChem BioAssay AID2284135 (EPA ToxCast).

Records with an inconclusive call do not appear. Activity calls are given as the source filed them. Rule for the calls: active = hit-call score of the fitted dose curve at least 0.9, where 1 is the maximum; inconclusive = response in the unintended direction; inactive = score below 0.9.

The target of this experiment is cAMP-dependent protein kinase catalytic subunit alpha (Homo sapiens) (UniProt P17612). Put plainly: ERF_TW_ENZ_hPRKACA: Eurofins (ERF) Enzymatic Radiometric [10 uM ATP] LeadHunter Assay for human PKA AGC Kinase. The protocol: ERF_TW_ENZ_hPRKACA is a biochemical, single-readout assay that uses extracted gene-proteins in a cell-free assay. Measurements were taken 0.25 hour after chemical dosing in a 96-well plate. See PKA Human AGC Kinase Enzymatic Radiometric Assay [10 uM ATP], Panlabs.ERF_TW_ENZ_hPRKACA is an assay component calculated from the ERF_TW_ENZ_hPRKACA assay. It is designed to measure enzyme activity using a type of enzyme reporter as detected by scintillation counting with radiometry technology.Data from the assay component ERF_TW_ENZ_hPRKACA was analyzed at the assay endpoint, ERF_TW_ENZ_hPRKACA, in the positive analysis fitting direction relative to DMSO as the negative control and baseline of activity. Using a type of enzyme reporter, loss-of-signal activity can be used to understand changes in enzymatic activity as they relate to gene PRKACA. To generalize the intended target to other relatable targets, this assay endpoint is annotated to the kinase intended target family, where the subfamily is serine/threonine kinase.
Human protein kinase PKA expressed in E. coli. is used. Test compound and/or vehicle is preincubated with 23 ng/ml enzyme in modified MOPS buffer pH 7.2 at 37C for 15 minutes. The reaction is initiated by addition of 0.5 uM PKA substrate peptide, 10 uM ATP and 0.25 uCi [gamma32P]ATP for another 15 minute incubation period and terminated by further addition of 3 % H3PO4. An aliquot is removed to a 96 well multiscreen, washed with H3PO4 solution, dried and counted to determine the amount of 32P- PKA substrate peptide formed. Compounds are screened at 10 uM.Test Sample Requirements: Minimum for 1) Screen: 25 ul of 10 mM stock -OR- 1 mg (pre-weighed). 2) Dose Response: 60 ul of 10 mM stock -OR- 1 mg (pre-weighed).
On to `COc1cc(CCC(=O)CC(=O)CCc2ccc(O)c(OC)c2)ccc1O`, for which the half-maximal activity concentration (AC50) is 3010 nM (active).

Take `O=C(/C=C/c1ccc(O)cc1)CC(=O)/C=C/c1ccc(O)cc1`: the AC50 was 2190 nM (active).

Take `COc1cc(/C=C/C(=O)CC(=O)/C=C/c2ccc(O)c(OC)c2)ccc1O`: the half-maximal activity concentration (AC50) was 2970 nM (active).
